For 13 compounds, inhibition results are on record in ChEMBL document CHEMBL1961873, “Compounds: GSK PKIS; Assays: Nanosyn kinase panel” (2012).

Experiment [1] addresses Casein kinase I isoform gamma-2 (Homo sapiens) (UniProt P78368). The conditions noted are these: at 1 µM.
Experiment [2] concerns the target Casein kinase I isoform gamma-3 (Homo sapiens) (UniProt Q9Y6M4). The conditions noted are these: at 0.1 µM.
Experiment [3] shares this target. The conditions noted are these: at 1 µM.
Experiment [4] concerns the target Cyclin-dependent kinase 1 (Homo sapiens) (UniProt P06493). The following applies: at 0.1 µM.
For experiment [5] the target is unchanged. The conditions noted are these: at 1 µM.
The target of experiment [6] is Cyclin-dependent kinase 2 (Homo sapiens) (UniProt P24941). The conditions noted are these: at 0.1 µM.
Experiment [7] has the same target. The following applies: at 1 µM.
Experiment [8] shares this target. The conditions noted are these: at 0.1 µM. This is another data set of the same source.
For experiment [9] the target is unchanged. The conditions noted are these: at 1 µM. The source holds these as a separate data set.
The target in experiment [10] is T1, CDK3/Cyclin E (Homo sapiens) (UniProt P24864+Q00526). The conditions noted are these: at 0.1 µM.
The target in experiment [11] is T1, CDK3/Cyclin E (Homo sapiens). The conditions noted are these: at 1 µM.
The target of experiment [12] is Cyclin-dependent kinase 4 (Homo sapiens) (UniProt P11802). The following applies: at 0.1 µM.
For experiment [13] the target is unchanged. The conditions noted are these: at 1 µM.
The target in experiment [14] is Cyclin-dependent kinase 5 (Homo sapiens) (UniProt Q00535). The conditions noted are these: at 0.1 µM.
Experiment [15] has the same target. The following applies: at 1 µM.
Experiment [16] deals with Cyclin-dependent kinase 6 (Homo sapiens) (UniProt Q00534). The conditions noted are these: at 0.1 µM.
Experiment [17] has the same target. The conditions noted are these: at 1 µM.
Experiment [18] addresses Dual specificity protein kinase CLK2 (Homo sapiens) (UniProt P49760). The conditions noted are these: at 0.1 µM.
For experiment [19] the target is unchanged. The following applies: at 1 µM.
The target in experiment [20] is Dual specificity protein kinase CLK3 (Homo sapiens) (UniProt P49761). The following applies: at 0.1 µM.
Chain of Dual specificity protein kinase CLK3 (Homo sapiens) (P49761 whole entry, looked up): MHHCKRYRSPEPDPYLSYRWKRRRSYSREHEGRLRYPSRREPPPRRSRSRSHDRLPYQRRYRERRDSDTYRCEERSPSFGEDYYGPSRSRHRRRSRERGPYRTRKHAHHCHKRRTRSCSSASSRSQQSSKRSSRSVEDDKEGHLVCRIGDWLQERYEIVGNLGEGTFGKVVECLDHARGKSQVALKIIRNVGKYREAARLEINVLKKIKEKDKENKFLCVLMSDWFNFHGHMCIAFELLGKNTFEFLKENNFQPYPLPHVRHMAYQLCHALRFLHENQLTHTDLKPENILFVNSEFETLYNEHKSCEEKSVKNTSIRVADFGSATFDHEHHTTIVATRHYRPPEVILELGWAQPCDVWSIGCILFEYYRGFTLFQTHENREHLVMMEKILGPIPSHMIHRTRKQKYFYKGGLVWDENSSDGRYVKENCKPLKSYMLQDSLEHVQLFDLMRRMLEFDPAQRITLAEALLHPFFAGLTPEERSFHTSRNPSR

Chain of Cyclin-dependent kinase 5 (Homo sapiens) (Q00535 whole entry, looked up): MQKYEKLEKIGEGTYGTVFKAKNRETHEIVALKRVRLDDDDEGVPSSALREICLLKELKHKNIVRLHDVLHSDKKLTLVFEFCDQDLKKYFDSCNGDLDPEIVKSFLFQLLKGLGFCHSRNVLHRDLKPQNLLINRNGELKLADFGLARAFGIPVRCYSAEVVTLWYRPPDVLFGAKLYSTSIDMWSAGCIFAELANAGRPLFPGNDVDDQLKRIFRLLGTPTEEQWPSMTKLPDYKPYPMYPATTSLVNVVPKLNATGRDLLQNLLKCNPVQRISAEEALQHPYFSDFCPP
Chain of Casein kinase I isoform gamma-3 (Homo sapiens) (Q9Y6M4 whole entry, looked up, canonical isoform): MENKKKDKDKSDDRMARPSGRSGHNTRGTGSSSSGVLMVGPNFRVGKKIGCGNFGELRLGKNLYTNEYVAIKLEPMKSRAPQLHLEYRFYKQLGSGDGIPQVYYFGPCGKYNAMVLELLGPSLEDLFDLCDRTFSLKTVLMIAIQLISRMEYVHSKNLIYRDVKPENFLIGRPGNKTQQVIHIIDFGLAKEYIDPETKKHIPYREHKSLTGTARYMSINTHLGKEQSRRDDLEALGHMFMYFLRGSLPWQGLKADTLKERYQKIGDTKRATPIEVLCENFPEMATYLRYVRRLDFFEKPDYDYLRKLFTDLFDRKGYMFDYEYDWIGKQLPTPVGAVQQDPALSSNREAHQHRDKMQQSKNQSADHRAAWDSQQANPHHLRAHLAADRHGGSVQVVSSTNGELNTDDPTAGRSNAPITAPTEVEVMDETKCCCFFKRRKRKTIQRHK
T1 sequence (P24864 whole entry, looked up): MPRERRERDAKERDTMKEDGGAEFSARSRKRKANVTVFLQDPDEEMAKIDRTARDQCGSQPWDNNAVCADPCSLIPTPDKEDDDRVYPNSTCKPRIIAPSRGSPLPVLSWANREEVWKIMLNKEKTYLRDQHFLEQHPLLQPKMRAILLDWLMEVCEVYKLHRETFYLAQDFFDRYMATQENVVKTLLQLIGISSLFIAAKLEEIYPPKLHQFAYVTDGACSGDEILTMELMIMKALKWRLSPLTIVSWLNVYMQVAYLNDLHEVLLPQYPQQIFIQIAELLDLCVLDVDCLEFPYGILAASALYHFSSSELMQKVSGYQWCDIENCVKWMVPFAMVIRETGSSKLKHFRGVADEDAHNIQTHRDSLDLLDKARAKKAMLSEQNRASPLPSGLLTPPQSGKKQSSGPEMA
T1 sequence (Q00526 whole entry, looked up): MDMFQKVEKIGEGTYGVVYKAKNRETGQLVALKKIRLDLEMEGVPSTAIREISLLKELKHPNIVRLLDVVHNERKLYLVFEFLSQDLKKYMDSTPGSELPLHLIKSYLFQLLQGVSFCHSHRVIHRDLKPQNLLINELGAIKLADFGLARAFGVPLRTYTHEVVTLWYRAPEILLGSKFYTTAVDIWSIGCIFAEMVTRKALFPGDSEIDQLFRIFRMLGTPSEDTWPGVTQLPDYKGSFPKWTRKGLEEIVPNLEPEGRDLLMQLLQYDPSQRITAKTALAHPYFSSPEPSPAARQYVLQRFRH
Chain of Cyclin-dependent kinase 6 (Homo sapiens) (Q00534 whole entry): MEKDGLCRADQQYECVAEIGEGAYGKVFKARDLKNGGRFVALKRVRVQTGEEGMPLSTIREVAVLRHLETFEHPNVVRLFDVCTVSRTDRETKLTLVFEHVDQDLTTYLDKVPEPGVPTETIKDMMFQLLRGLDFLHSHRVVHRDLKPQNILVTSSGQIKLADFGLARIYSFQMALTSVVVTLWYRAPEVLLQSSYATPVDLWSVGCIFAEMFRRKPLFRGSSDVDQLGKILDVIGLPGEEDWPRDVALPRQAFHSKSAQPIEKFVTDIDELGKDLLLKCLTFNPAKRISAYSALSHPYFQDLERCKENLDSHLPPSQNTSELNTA
Chain of Cyclin-dependent kinase 4 (Homo sapiens) (P11802 whole entry): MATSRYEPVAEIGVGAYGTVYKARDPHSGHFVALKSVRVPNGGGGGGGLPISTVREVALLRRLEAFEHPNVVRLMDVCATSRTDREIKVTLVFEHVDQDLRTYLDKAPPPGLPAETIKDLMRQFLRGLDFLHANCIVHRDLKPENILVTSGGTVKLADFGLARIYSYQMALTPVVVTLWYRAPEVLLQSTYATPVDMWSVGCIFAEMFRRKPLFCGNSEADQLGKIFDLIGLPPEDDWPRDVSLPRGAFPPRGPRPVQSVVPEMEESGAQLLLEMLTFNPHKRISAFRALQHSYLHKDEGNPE
Chain of Cyclin-dependent kinase 1 (Homo sapiens) (P06493 whole entry, looked up): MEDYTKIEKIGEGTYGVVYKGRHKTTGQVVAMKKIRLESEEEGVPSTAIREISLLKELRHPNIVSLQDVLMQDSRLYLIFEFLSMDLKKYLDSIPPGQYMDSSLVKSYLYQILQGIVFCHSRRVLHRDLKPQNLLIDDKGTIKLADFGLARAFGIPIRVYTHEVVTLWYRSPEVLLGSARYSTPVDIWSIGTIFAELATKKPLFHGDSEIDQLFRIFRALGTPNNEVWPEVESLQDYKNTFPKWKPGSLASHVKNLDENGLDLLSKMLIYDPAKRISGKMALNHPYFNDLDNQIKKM
Chain of Casein kinase I isoform gamma-2 (Homo sapiens) (P78368 whole entry, looked up, canonical isoform): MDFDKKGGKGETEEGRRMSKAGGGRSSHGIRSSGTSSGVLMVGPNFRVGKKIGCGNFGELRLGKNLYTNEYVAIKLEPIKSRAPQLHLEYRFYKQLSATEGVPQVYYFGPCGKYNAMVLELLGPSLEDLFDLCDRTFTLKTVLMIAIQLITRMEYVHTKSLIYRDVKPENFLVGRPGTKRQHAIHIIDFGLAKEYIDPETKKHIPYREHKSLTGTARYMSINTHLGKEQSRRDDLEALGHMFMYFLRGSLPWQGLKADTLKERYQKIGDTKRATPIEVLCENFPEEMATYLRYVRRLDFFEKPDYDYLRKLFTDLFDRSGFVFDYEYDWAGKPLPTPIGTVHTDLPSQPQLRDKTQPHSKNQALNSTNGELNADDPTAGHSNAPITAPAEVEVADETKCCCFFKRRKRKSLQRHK
Chain of Dual specificity protein kinase CLK2 (Homo sapiens) (P49760 whole entry, looked up): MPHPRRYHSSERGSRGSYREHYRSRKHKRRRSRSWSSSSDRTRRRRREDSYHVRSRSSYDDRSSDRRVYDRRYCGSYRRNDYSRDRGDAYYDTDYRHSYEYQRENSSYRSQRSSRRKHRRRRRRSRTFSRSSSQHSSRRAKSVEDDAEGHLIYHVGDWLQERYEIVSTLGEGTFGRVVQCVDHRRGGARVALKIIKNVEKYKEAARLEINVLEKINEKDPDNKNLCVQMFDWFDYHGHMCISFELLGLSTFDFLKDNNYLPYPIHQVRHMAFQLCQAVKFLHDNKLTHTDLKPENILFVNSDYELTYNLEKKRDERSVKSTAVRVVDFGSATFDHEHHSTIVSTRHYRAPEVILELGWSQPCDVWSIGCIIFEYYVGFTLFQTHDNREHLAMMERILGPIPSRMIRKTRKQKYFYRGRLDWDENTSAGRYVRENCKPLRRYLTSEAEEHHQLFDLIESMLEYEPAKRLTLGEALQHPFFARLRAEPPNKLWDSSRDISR

In the case of `Fc1ccc(-c2nn3ccccc3c2-c2ccncc2)cc1`, the inhibition in experiment [1] came to 7.48%; in [2], 0.7%; in [3], 15.1%; in [4] it was 0.74%; in experiment [5], 1.96%; in experiment [6], 2.05%. In addition, the inhibition is 2.06% in experiment [7]; 1.19% in [8]; 2.02% in experiment [9]; 0.78% in experiment [10]; -1.11% in experiment [11]; 1.37% in experiment [12]. Further, the inhibition is 2.18% in experiment [13]; 0.46% in [14]; 0.96% in experiment [15]; -1.88% in [16]; 2.7% in experiment [17]; 0.24% in [18]. Besides, the inhibition in [19] turned out to be 1.47%; in experiment [20], 0.63%.
On to `CCNC(=O)O[C@H]1CN[C@H](C#Cc2cc3ncnc(Nc4ccc(OCc5cccc(F)c5)c(Cl)c4)c3s2)C1`, for which the inhibition in [1] was 2.86%; in experiment [2], 3.84%; in [3] it was 0.57%; in experiment [4] it was 0.57%; in experiment [5], 2.13%; in experiment [6], 2.63%. Moreover, the inhibition in [7] is -0.72%; in [8] it was 2.61%; in experiment [9], 3.62%; in [10], 1.08%; in [11], 0.27%; in experiment [12], 2.39%. In addition, the inhibition came to 3.42% in experiment [13]; 0.38% in [14]; 1.78% in [15]; 9.65% in experiment [16]; 9.16% in experiment [17]; 1.63% in experiment [18]. Further, the inhibition in experiment [19] was 2.34%; in [20], 0.76%.
`CNC(=O)c1cccc(C#Cc2cncnc2Nc2ccc(OCc3cccc(F)c3)c(Cl)c2)c1`: the inhibition was 1.26% in experiment [1]; 2.38% in [2]; 0.88% in [3]; 0.46% in [4]; 2.85% in experiment [5]; -0.2% in experiment [6]. The inhibition worked out at 6.57% in experiment [7]; 4.58% in experiment [8]; 4.27% in experiment [9]; 2.79% in [10]; 3.72% in [11]; 2.35% in experiment [12]. Further, the inhibition in experiment [13] was 3.08%; in [14] it was 1.3%; in experiment [15] it was 2.33%; in [16], 4.83%; in experiment [17] it was 1.6%; in experiment [18], 0.38%. Besides, the inhibition in [19] was 2.72%; in experiment [20] it was -0.87%.
For the compound `CCn1c(-c2nonc2N)nc2ccccc21`, the inhibition in experiment [1] was 2.97%; in experiment [2], 0.54%; in [3] it was 4.86%; in experiment [4], -0.3%; in experiment [5] it was 0.59%; in experiment [6] it was 1.31%. The inhibition was determined as 2.17% in experiment [7]; 1.38% in experiment [8]; 4.31% in experiment [9]; 1.63% in [10]; 1.41% in [11]; 1.45% in [12]. For the same compound, the inhibition in experiment [13] stood at 3.08%; in experiment [14], 0.59%; in experiment [15] it was 1.17%; in experiment [16] it was 1.48%; in experiment [17], 1.55%; in experiment [18] it was 2.35%. The figures for the inhibition in experiment [19] and in experiment [20] were 4.78% and 1.2%, respectively.
As to `FC(F)(F)c1cccc(-c2nn3ncccc3c2-c2ccnc(Nc3ccc4c(c3)OCCO4)n2)c1`, the inhibition in [1] stood at 3.28%; in experiment [2], 1.54%; in experiment [3], 4.56%; in experiment [4] it was 1.58%; in experiment [5] it was 3.23%; in experiment [6], 1.29%. The inhibition was 0.77% in experiment [7]; 4.14% in experiment [8]; 4.5% in experiment [9]; 1.7% in experiment [10]; -0.03% in [11]; 2.66% in [12]. The inhibition in experiment [13] was 4.56%; in experiment [14], 1.65%; in experiment [15] it was 2.11%; in experiment [16], -1.79%; in [17], 2.39%; in experiment [18] it was 1.11%. Also, the values for the inhibition in experiment [19] and in [20] were 0.64% and 0.73%, respectively.
For the compound `Nc1nc(-c2cccc(Cl)c2)c(-c2ccc3ncccc3n2)s1`, the inhibition in [1] is 13.7%; in [2] it was 6.72%; in experiment [3] it was 24.7%; in experiment [4], 0.61%; in [5], 2.18%; in experiment [6], 1.23%. In addition, the inhibition was 0.95% in experiment [7]; 3.69% in experiment [8]; 4.47% in experiment [9]; 2.24% in experiment [10]; -3.18% in experiment [11]; 1.67% in experiment [12]. The inhibition in experiment [13] was 1.92%; in experiment [14], 0.34%; in experiment [15], 0.13%; in experiment [16], -7.38%; in [17], -2.65%; in [18], 2.6%. For the same compound, the inhibition in [19] was determined as 9.25%; in experiment [20] it was 2.15%.
Take `Fc1cccc(COc2ccc(Nc3ncnc4sc(-c5ccco5)cc34)cc2Cl)c1`: the inhibition in experiment [1] is 4.82%; in experiment [2], 3.95%; in [3] it was 3.97%; in [4], -1.09%; in experiment [5] it was 1.41%; in experiment [6], 2.79%. The inhibition in [7] is 2.68%; in [8], 3.66%; in experiment [9], 6.69%; in experiment [10], -0.59%; in experiment [11], -1.8%; in [12], 3.4%. For the same compound, the inhibition in experiment [13] was 5.13%; in experiment [14], -0.01%; in [15], 2.77%; in [16], 0.43%; in experiment [17] it was -0.36%; in [18] it was 1.15%. The inhibition in [19] was -0.23%; in experiment [20] it was 0.59%.
For the compound `Cc1ccc(O)cc1Nc1ccnc2cc(-c3ccccn3)ccc12`, the inhibition in [1] came to 6.53%; in experiment [2] it was 4.03%; in experiment [3] it was 6.72%; in experiment [4] it was 0.02%; in experiment [5], 1.83%; in experiment [6] it was 0.84%. The inhibition in [7] was 6.62%; in experiment [8], 3.98%; in experiment [9] it was 4.84%; in experiment [10], 1.95%; in [11] it was -0.7%; in experiment [12], 3.48%. The inhibition in experiment [13] came to 4.45%; in [14], 0.73%; in experiment [15] it was 1.9%; in experiment [16], 1.92%; in [17], 4.31%; in experiment [18], 1.89%. In addition, the inhibition is 3.5% in experiment [19] and 2.09% in experiment [20].
For `N#Cc1c(NC(=O)c2ccc(F)cc2)sc2c1CCCC2`, the inhibition in experiment [1] is 0.5%; in [2], 0.26%; in experiment [3], -1.32%; in experiment [4], -0.03%; in [5], -0.31%; in [6] it was 0.4%. In addition, the inhibition in experiment [7] was -1.07%; in experiment [8] it was 0.42%; in experiment [9], 1.03%; in experiment [10], 0.87%; in experiment [11], -1.72%; in experiment [12] it was 0.38%. The inhibition in [13] is 1.59%; in [14] it was 0.42%; in experiment [15], 0.28%; in experiment [16], -1.23%; in experiment [17] it was -0.13%; in experiment [18], -1%. Further, the inhibition in [19] came to 1.4%; in experiment [20], 0.44%.
`Clc1ccc(-c2nn3ncccc3c2-c2ccnc(Nc3ccccc3)n2)cc1`: the inhibition in [1] came out at 1.83%; in experiment [2], 1.6%; in [3], 4.02%; in experiment [4] it was 0.56%; in experiment [5], 1.32%; in experiment [6], 1.43%. Also, the inhibition in experiment [7] was 3.91%; in [8], 1.3%; in experiment [9], 2.48%; in experiment [10], 1.03%; in experiment [11], -0.36%; in [12], 1.45%. For the same compound, the inhibition in [13] was 2.58%; in [14] it was 0.66%; in [15], 1.41%; in experiment [16] it was 1.16%; in [17], 4.53%; in experiment [18], -0.96%. Further, the inhibition in experiment [19] is 1.58%; in experiment [20], 1.63%.
On to `CCn1c(-c2nonc2N)nc2cnc(Oc3cccc(NC(=O)c4ccc(N(C)C)cc4)c3)cc21`, for which the inhibition is 1.09% in experiment [1]; 0.95% in experiment [2]; 0.52% in experiment [3]; 0.43% in [4]; 0.67% in experiment [5]; 1.74% in [6]. Further, the inhibition in experiment [7] was 8.52%; in experiment [8], 1.65%; in experiment [9] it was 2.7%; in experiment [10], -1.33%; in [11], -1.3%; in experiment [12], 1.81%. For the same compound, the inhibition in experiment [13] is 1.34%; in experiment [14] it was 0.66%; in experiment [15], 1.93%; in [16], -1.64%; in experiment [17], 1.62%; in [18] it was -0.04%. For the same compound, the inhibition amounted to 1.15% in [19] and 0.38% in experiment [20].
As to `NS(=O)(=O)c1ccc(Nc2ncc(-c3ccccc3)o2)cc1`, the inhibition came to 4.34% in [1]; 3.53% in [2]; 3.96% in experiment [3]; 19.7% in experiment [4]; 66.2% in experiment [5]; 48.2% in experiment [6]. The inhibition in experiment [7] was found to be 109%; in experiment [8], 56.2%; in experiment [9] it was 86.8%; in experiment [10] it was 44.6%; in experiment [11], 77.2%; in experiment [12] it was 9.25%. Also, the inhibition turned out to be 26.5% in experiment [13]; 23.8% in experiment [14]; 70.3% in [15]; 13.1% in experiment [16]; 48.6% in experiment [17]; 1.81% in experiment [18]. Besides, the inhibition in experiment [19] was 1.67%; in [20] it was 2.28%.
For the compound `COc1cc2ncn(-c3cc(OCc4ccccc4C(F)(F)F)c(C(=O)N(C)C)s3)c2cc1OC`, the inhibition in [1] is 0.02%; in [2] it was -1.27%; in experiment [3], 0.6%; in [4], 0.2%; in experiment [5], 1.91%; in experiment [6] it was 1.29%. Further, the inhibition was -0.21% in experiment [7]; -0.22% in experiment [8]; 0.54% in [9]; 1.54% in [10]; -0.96% in experiment [11]; 1.04% in [12]. Also, the inhibition is 1.39% in experiment [13]; 0.01% in [14]; -0.22% in [15]; -1.98% in [16]; -0.75% in experiment [17]; -0.32% in experiment [18]. Also, the results for the inhibition in experiment [19] and in [20] were 2.04% and 0.46%, respectively.
